The list is not random: actives were taken first. Their share in the collection is about 4%.
D1 ag – human D1 receptor agonism | 360,000 compounds, 1% hits | activation, % at 2 µM | P21728 | HEK293 T-REx D1 cells, calcium flux, agonist mode | AID 504660; note: 0% is about no effect
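Inducible HEK293 T-REx D1 cells, force-coupled to calcium signalling, were plated at 4000 cells/well with tetracycline and held overnight at 30 C. After no-wash calcium dye loading, compound-evoked calcium rise over 180 s flagged agonists.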
D1 antagonist – antagonists of human D1 dopamine receptor | AID 504652 | activity change, negative = inhibition, % at 10 µM | HEK293 TREx D1 cells, calcium flux, dopamine EC80; hits give low values | P21728 | 360,000 compounds, 3.2% hits; in the data active = activity change below about -30%; note: % is set by controls: 0 for no effect and ±100 for the full control effect
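Allosteric or orthosteric antagonism assessed as attenuation of the calcium response to EC80 dopamine, added 180 s after compound, in induced HEK293 Trex D1 cells loaded with no-wash calcium dye.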
GRP78 ERSR act – inducers of ER stress response in human glioma cells. AID 602332. Potency, µM, for inactives: at the highest dose activation, usual class: activators. U87-MG GRP78 promoter luciferase reporter, 16 h. 420,000 compounds, 0.02% hits; active = well fitted activation curve with a large enough effect; note: potency is the fitted concentration of half-maximal effect; series mostly up to about 76 µM; % of control where 0% means no effect; nearly all actives have a fitted effect of over 35% in size
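Stably transfected U87-MG human glioma cells carrying a GRP78-based luminescent sensor were seeded at 1000 cells/well, pin-dosed with compounds and incubated 16 h. Luciferase reagent was then added, and end-point luminescence was read after 10 min at room temperature.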
D1 potentiator – potentiators of human D1 dopamine receptor; HEK293 TREx D1 cells, calcium flux, dopamine EC20 potentiation; potentiation, % at 10 µM; 360,000 compounds, 0.036% hits; in the data active = potentiation above about 30%; note: 0% is about no effect
TRHR ag – activates the human TRH receptor; P34981; TRHR cells, calcium flux fluo-8, FDSS agonist mode; activation, % at 2 µM; 360,000 compounds, 0.18% hits; note: 0% is about no effect
Target sequence (P34981 whole entry, looked up): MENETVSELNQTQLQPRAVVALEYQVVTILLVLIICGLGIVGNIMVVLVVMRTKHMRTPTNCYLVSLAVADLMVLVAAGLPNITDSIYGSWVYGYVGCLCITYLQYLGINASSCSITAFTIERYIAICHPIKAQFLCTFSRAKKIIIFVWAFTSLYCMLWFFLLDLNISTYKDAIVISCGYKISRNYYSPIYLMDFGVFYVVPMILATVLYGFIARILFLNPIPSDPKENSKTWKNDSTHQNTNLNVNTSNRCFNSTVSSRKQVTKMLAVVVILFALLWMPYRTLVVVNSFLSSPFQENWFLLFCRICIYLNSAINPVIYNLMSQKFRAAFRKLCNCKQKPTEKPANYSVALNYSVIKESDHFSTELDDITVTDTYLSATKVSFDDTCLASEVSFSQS
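Steps: seed TRHR cells overnight; add fluo-8 no-wash Ca dye, RT 30 min–1.5 h; record 10 s baseline; pin-transfer compounds; monitor fluorescence 1 cycle/s for the agonist window. Calcium increases flag candidate agonists.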
TRHR PAM – allosteric enhancers of human TRH receptor. AID 493056. TRHR cells, fluo-8 calcium fluorescence, EC20 TRH enhancement. P34981. enhancement, % at 2 µM. 360,000 compounds, 0.66% hits; in the data active = enhancement above about 30%; note: 0% is about no effect
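Enhancer read-out: after compound pinning and an initial kinetic agonist-mode read, an EC20 of TRH (10 nM final) was injected and fluo-8 calcium signal (Ex 480/Em 530) followed at 1 s/cycle for 100 cycles in TRHR-expressing cells.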
* hit, by the source's call; . = no result given; ! = not active in a repeat. Cut-off read from the data, not from the text of the source, unless noted: active = activation above about 30%; inactive = the rest.

SMILES | D1 ag | D1 antagonist | GRP78 ERSR act | D1 potentiator | TRHR ag | TRHR PAM
COc1ccc(NC(=O)CC(c2ccccc2)c2ccco2)cc1 (configuration not stated) | -0.9 | 8.9 | -5.3% | -10.9 | -1.1 | -5.1
Cc1ccc(N2C(=O)N(Cc3cc(=O)n4ccccc4n3)c3ccccc3S2(=O)=O)cc1Cl | 2.0 | -6.6 | 0.0% | 0.5 | 0.1 | 1.5
Cc1ccc(C(C)C)c(OCc2nn(CC(=O)c3ccc(OC(F)F)cc3)c3[n+]2CCCCC3)c1 | 91.0* | -11.8 | -17.8% | -5.8 | -1.4 | -5.8
COC(=O)c1cccc(NC(=S)NCc2ccc(Cl)cc2)c1 | 35.5* | -0.4 | -4.0% | -5.5 | 1.3 | -8.2
O=[N+]([O-])c1ccccc1S(=O)(=O)N1CCN(Cc2cc3c(cc2O)OCO3)CC1 | 3.4 | -11.3 | -3.1% | -9.2 | 0.0 | -14.6
CC(C)=CCC/C(C)=C/CO/N=C1/C[C@@H](O)[C@@H](O)[C@@H]2[C@@H]3C(=O)N(C(C)(C)C)C(=O)[C@H]3CC[C@@H]12 | . | . | -5.9% | . | . | .
Cc1ccc(-n2c(SCC(=O)N3CCOCC3)nc(O)c(Cc3ccccc3)c2=O)cc1 | 4.6 | -30.5* | 1.0% | -0.7 | 0.9 | 2.0
COc1cc(C(=O)NCCSc2ccc(Br)cc2)cc(OC)c1OC | 1.6 | 3.6 | 0.2% | -4.2 | -0.7 | 4.3
COc1ccc(CNc2oc(COc3ccc(Cl)cc3)nc2C#N)cc1 | 3.9 | -30.0* | -4.1% | -7.0 | -1.7 | -8.8
Cc1ccccc1OCCn1c(=O)oc2ccccc21 | 5.0 | 12.5 | 3.1% | 10.4 | -1.5 | 1.5
CC1(c2cccc(Br)c2)NC(=O)N(CC(=O)Nc2ccc(S(N)(=O)=O)cc2)C1=O (configuration not stated) | 6.0 | -0.4 | -3.5% | -7.8 | -0.1 | 2.0
CCCc1ccc(Oc2cn[nH]c2-c2ccc(O)c(C)c2O)cc1 | 33.2* | -16.7 | -1.5% | -11.3 | 2.4 | 10.1
CCCCCCCCn1c(=O)c(C(=O)OC)c(N)c2ccccc21 | 12.8 | -11.1 | -5.9% | -10.2 | 0.3 | -2.3
CC(=O)c1cc(C#N)c(SCCC(C)C)nc1C | 7.6 | -40.8* | 0.7% | -0.5 | 0.2 | 11.2
Cc1ccc2c(c1)-c1c(cnn1CC(=O)N(Cc1ccco1)C1CCCCC1)CO2 | -1.9 | 39.6 | -1.1% | 20.7 | 0.2 | -10.5
Cc1ccc(NC(=O)Cn2nnc3ccccc3c2=O)cc1C | 7.5 | -39.7* | 0.4% | -2.4 | 0.1 | 5.4
O=C(CCN1C(=O)/C(=C\c2cccs2)SC1=S)Nc1ccc(C(=O)O)cc1 | 3.0 | -6.7 | -0.1% | -1.1 | 2.9 | 2.6
Cc1ccc(C)c(Nc2nnc(-c3ccc(C)c(S(=O)(=O)N4CCN(C)CC4)c3)c3ccccc23)c1 | -2.7 | -30.6* | 3.0% | 0.7 | 0.0 | 0.2
Cc1ccc(CNC(=O)COc2cccc3c2OC(C)(C)C3)cc1 | 8.4 | -7.8 | -2.7% | -3.2 | -0.2 | 25.3
CC1=C(SCc2ccccc2)C(=O)c2ccccc2C1=O | . | . | -14.6% | . | . | .
NS(=O)(=O)c1ccc(CCNC(=O)C(=O)NCC2OCCN2S(=O)(=O)c2cccs2)cc1 (configuration not stated) | 3.9 | 12.3 | 7.8% | 4.3 | -0.1 | -1.3
CCOc1ccc(S(=O)(=O)Nc2ccccc2C(=O)Nc2ccccc2N2CCOCC2)cc1 | 2.0 | 0.0 | -3.0% | 0.1 | 0.4 | 1.6
Cc1c(S(=O)(=O)Nc2ccc(Br)cc2)c(=O)n(C)c(=O)n1C | 3.2 | 12.2 | -5.0% | 2.6 | 0.3 | 35.2*
COc1cccc(C(=O)CSc2nnc(CNS(C)(=O)=O)n2-c2ccc(C)cc2)c1 | -0.1 | -7.8 | -3.9% | -4.2 | -0.1 | 3.3
CCOc1ccc(S(=O)(=O)N(C)c2ccc(OCC(=O)OCc3c(C)noc3C)cc2)cc1 | -0.2 | -14.0 | -4.0% | -9.7 | -0.2 | 6.6
SMILES | D1 ag | D1 antagonist | GRP78 ERSR act | D1 potentiator | TRHR ag | TRHR PAM
O=C(C1CC1)N1CCc2cc(Br)cc(S(=O)(=O)NCCCN3CCCC3)c21 | 2.2 | 0.8 | 0.9% | -6.8 | -0.1 | -6.2
O=C(Nc1ccccc1)c1cccc(N2C(=O)C3C4C=CC(C5CC45)C3C2=O)c1 (configuration not stated) | 9.5 | -38.0* | -1.2% | 4.2 | 0.0 | 0.0
COc1ccc(NC(=O)CSc2nnc(Cc3cccn3C)n2-c2ccc(C)cc2)cc1OC | 0.3 | -39.3* | -3.4% | -3.2 | -0.5 | 2.0
Cc1cc(C)c2nc3sc(C(=O)N4CCOCC4)c(N)c3cc2c1 | 38.5* | -0.5 | -11.4% | 4.8 | 19.0 | 2.3
O=C(COc1ccc2ccc(=O)oc2c1)N1CCN(c2ccc(F)cc2)CC1 | -0.9 | -5.0 | -1.6% | -0.7 | -0.9 | -4.8
Cc1c(Cl)cccc1N1C(=O)CC(N(O)c2ccccc2)C1=O (configuration not stated) | 1.4 | 4.7 | 1.1% | -3.2 | -0.5 | 2.2
COc1ccc(OC)c(-c2cc(C(=O)Nc3c(C)nn(Cc4ccccc4)c3C)no2)c1 | 4.0 | -43.6* | -2.2% | 0.7 | -0.9 | -1.8
Cc1ccc(C)c(Nc2cc(C(=O)NCCCN(C)C3CCCCC3)c3ccccc3n2)c1 | 53.5* | -34.0* | -3.4% | 2.4 | 4.6 | 0.9
Cc1ccc(C)c(N2CCN(S(=O)(=O)c3csc(C(N)=O)c3)CC2)c1 | 5.1 | 5.9 | -3.8% | -3.0 | -2.6 | 32.2*!
CCCC(=O)Nc1ccc(NC(=O)C23CC4CC(CC(C4)C2)C3)cn1 | 3.9 | 44.0 | -0.7% | 0.6 | 0.4 | 13.9
CCOc1ccccc1NC(=O)COC(=O)CSc1ccc(Cl)cc1 | 6.3 | -6.1 | -1.7% | -0.6 | 0.5 | -1.5
Cc1cccc(N2CCN(C(=O)c3ccc(NC(=O)C4CCCO4)cc3)CC2C)c1 (configuration not stated) | 1.6 | -16.6 | -5.5% | -4.8 | -0.1 | -1.9
CCOc1ccc2oc(=O)cc(CN3CCOCC3)c2c1 | 1.1 | -3.0 | -2.2% | -1.6 | -1.6 | -1.2
Cc1cccc(OCC(=O)Nc2ccc(-c3nc4ccccc4o3)cc2)c1C | 4.4 | 8.2 | . | -0.6 | 2.6 | 30.8*
CCOc1ccc(NC(=O)/C(C#N)=C/c2ccc(N3CCCC3)c(C)c2)cc1 | 376.8* | -5.0 | -2.1% | 4.2 | 31.7* | 8.6
O=C(Cn1[nH]c(=O)c2ccccc2c1=O)N1CC=C(c2ccccc2)CC1 | 3.5 | -30.4* | -5.2% | -8.3 | 0.7 | -7.5
COc1ccc(N/C=C(/C(C)=O)c2ccccc2)cc1 | 4.0 | -11.3 | 0.8% | -8.1 | -1.4 | 15.2
O=C(Nc1cc([N+](=O)[O-])ccc1O)c1ccc2c(c1)C(=O)N(Cc1ccco1)C2=O | 0.3 | 3.1 | 2.0% | -5.3 | -0.3 | 39.0*
Cc1cccc(CCNC(=O)C2CCCN(S(=O)(=O)c3ccc4c(c3)oc(=O)n4C)C2)c1 (configuration not stated) | -1.3 | -50.2* | 0.9% | -3.1 | -1.6 | -5.0
CN1CCN(Cc2c(O)ccc3c(-c4ccccc4)cc(=O)oc23)CC1 | 2.2 | -13.2 | -2.3% | -4.8 | 0.2 | -7.3
